“And” between values parts separate entries of the source, which are not always exact repeats. Identical values can stand only once. The panel holds about 83,000 compounds, 20% with a hit somewhere; the sample as a whole holds those more often.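 Interpretation: 100, growth as untreated; towards 0, rising growth inhibition; 0, no net growth; 0 to -100, cell death. Compounds scoring below 10 were considered active.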 The source made the active and inactive calls.

This assay has as its system MDA-MB-468 breast. As to the kind of experiment: NCI-60 one-dose screen, 48 h (100 = growth as untreated, 0 = no growth, -100 = all killed). The conditions noted are these: 10 µM unless noted.
Regarding `CNCCCNc1nc2ccccc2c2c(=O)c3cc(Cl)ccc3sc12`, the growth is 18.4% (inactive).

Regarding `C=C1C(=O)O[C@H]2[C@H]1CC/C(COC(=O)N[C@@H](Cc1c[nH]c3ccccc13)C(=O)OC)=C\CC[C@@]1(C)O[C@@H]21`, the growth is -16.4% (active).

Turning to `COc1ccc(C(=O)CSc2nc(-c3cc(OC)ccc3OC)cc(-c3ccc(Cl)cc3)c2C#N)cc1`, the growth was 25.8% (inactive).

Turning to `CC1=C(C(=O)OCC2CCN(C(=O)OC(C)(C)C)CC2)[C@H](c2cccc(Br)c2)C2=C(CC(C)(C)CC2=O)N1`, the growth is 29.7% (inactive).

Take `CCCCC(=O)c1ccco1`: the growth was 95.1% (inactive).

With `Cc1cn(C(=O)/C(Cl)=C(/Cl)C(=O)O)c2ccccc12`, the growth was 108% (inactive).

Consider `CC(=O)c1ccc(NC(=O)CSc2nnc(-c3cc(-c4ccc(Cl)cc4)nc4ccccc34)o2)cc1`, for which the growth was 115% (inactive).

Consider `C=C1C(=O)O[C@H]2[C@H]1CC/C(CNC(=O)c1cc3cc(OC)ccc3[nH]1)=C\CC[C@@]1(C)O[C@@H]21`, for which the growth was -67.7% (active).

`Fc1ccc(-c2nc(C(Cl)Cl)nc3cc(-c4ccccc4)nn23)cc1`: the growth was -52.7% (active).

Take `Nc1c(C(=O)Nc2cccc(Cl)c2)sc2ncc(Br)cc12`: the growth is 94.1% (inactive).

Consider `Oc1[nH]c2ccccc2c1/C=c1/ccc2c(c1)N=C(c1ccc(C(F)(F)F)cc1)N=2`, for which the growth is 43.6% (inactive).

`C/C(=C\CCc1ccoc1)CC/C=C(\C)CCCN1CCSCC1`: the growth is 22.6% (inactive).

Turning to `Cc1ccc(-c2nc3c(N=Nc4ccc(S(N)(=O)=O)cc4)c(N)nn3c(N)c2C#N)cc1`, the growth was 5.87% (active).

Take `CCn1ccnc1C(=O)/C=C/c1ccc(CC(=O)Nc2ccc(F)cc2)cc1`: the growth was -13.8% (active).

Consider `CCCC#CCN(CC)CC`, for which the growth was 99.1% (inactive).

Regarding `CN(C)C(=S)SC(=S)N(C)C`, the growth is 91.4% (inactive) and 95.3% (inactive).

Turning to `CCOc1ccc(C(=O)Nc2ncc(Cc3ccc(F)cc3)s2)cc1`, the growth was 31.9% (inactive).

As for `CCCc1c(C)c2sc(=O)[nH]c2[nH]c1=O`, the growth was 99.4% (inactive).

For the molecule `FC(F)(F)c1cccc([Si](F)(c2cccc(C(F)(F)F)c2)c2cccc(C(F)(F)F)c2)c1`, the growth was 54.4% (inactive).

Take `COc1ccc(C(c2cc(OC)c(OC)c(OC)c2)N2CCN(Cc3ccccc3)CC2)cc1` (stereo not given): the growth is 53% (inactive).

On to `CCCn1c(=O)[nH]c(N)c([C@H]2c3ccccc3Oc3[nH]c(=O)n(CCC)c(=O)c32)c1=O`, for which the growth is 68.7% (inactive).

Regarding `CCCN(CCC)CC(O)COc1ccccc1C(=O)Nc1ccccc1` (stereo not given), the growth was 85.9% (inactive).

In the case of `NC(=O)c1cc(Cl)ccc1NC(=O)c1ccccc1-c1ccccc1`, the growth was 25.4% (inactive).

`O=C(CSc1nnc(-c2cc(-c3ccccc3)nc3ccccc23)o1)c1ccc(Br)cc1`: the growth is 103% (inactive).

`C=CCOC(=O)C1=C(C)NC2=C(C(=O)CCC2)C1c1ccc(F)cc1` (stereo not given): the growth was 92.3% (inactive).

In the case of `COc1cc(N=Nc2cc(S(=O)(=O)O)cc3cc(S(=O)(=O)O)cc(O)c23)c(C)cc1N=Nc1c(S(=O)(=O)O)cc2cc(Nc3ccccc3)ccc2c1O`, the growth is 115% (inactive).

Turning to `O=C(OCc1ccccc1)n1nnc2ccccc21`, the growth was 107% (inactive).

Take `COc1ccc2cc(C(C)C(=O)Nc3ccc(-c4n[nH]c(=S)n4C4CCCCC4)cc3)ccc2c1` (stereo not given): the growth is 111% (inactive).

`COc1ccc(C2C(c3ccccc3)C(=O)N2c2cc(OC)c(OC)c(OC)c2)cc1I` (stereo not given): the growth is 15.7% (inactive).

As to `CCOc1ccccc1-c1cc(-c2cccs2)c(C#N)c(=O)[nH]1`, the growth was 2.06% (active).

Consider `COc1ccc(-c2nc3sc(C)nn3c2-c2nc3cc(C)c(C)cc3[nH]2)cc1`, for which the growth was 113% (inactive).

In the case of `CS(=O)(=O)Nc1cc(-c2ccc3ncc(C#N)c(Nc4cccc(Cl)c4F)c3c2)cnc1Cl`, the growth was -45.3% (active).

`COc1ccc(C(=O)N2NC(=O)/C(=C/c3ccc(F)cc3)N=C2c2ccccc2)cc1`: the growth is 90.6% (inactive).

As to `COc1ccc(-c2cnc(N)nc2-c2ccc(OC)cc2O)cc1`, the growth was 92.5% (inactive).

`CSc1ccc(-c2ccccc(=O)c2O)cc1`: the growth is 11.5% (inactive).

With `CC/C=C\C[C@@H](O)C/C=C1/C(=O)C=C[C@H]1C/C=C\CCCC(=O)OC`, the growth was 15.9% (inactive).

As to `COC(=O)c1cc([N+](=O)[O-])cc([N+](=O)[O-])c1Cl`, the growth was -7.42% (active).

As to `CCC(=O)c1ccc(O)c(OC)c1`, the growth was 103% (inactive).

In the case of `CCC(CC)N1C(=O)/C(=c2\sc3n(c2=O)NC2C(N=3)N(CC)C(=O)N2CC)c2ccccc21` (stereo not given), the growth is 79.9% (inactive).

Take `CCOC(=O)c1nc(Nc2ccc(C(C)=O)cc2)sc1C`: the growth is 96.9% (inactive).

The values above are taken from PubChem BioAssay (NCI).
